Screening data: PubChem, National Center for Advancing Translational Sciences (NCATS)
ELG1 genotoxic: genotoxicity induction in ELG1-luciferase HEK293T cells; Potency, µM (series often up to 46 µM), hits mostly activators; 330,000 compounds, 1.3% hits; HEK293T ELG1-luciferase reporter, luminescence, 16 h; note: nearly all actives have a fitted effect of over 60% in size
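After overnight (16 hr) compound treatment at 37 °C, ELG1-luciferase HEK293T cells were lysed with ONE-Glo; luminescence quantified 30 min later at room temperature.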
Rab9 prom act: activates the Rab9 promoter | Huh7 Rab9 promoter-luciferase reporter, luminescence, 24 h | Potency, µM (highest dose often 9.22 µM), most hits filed as activators | 320,000 compounds, 2.8% hits | AID 485297; note: nearly all actives have a fitted effect of over 60% in size
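Huh7 cells stably carrying a Rab9 promoter-luciferase reporter, 1500 cells per well in OP-MEM I with 10% FBS, treated with compound 24 hours at 37C. Luciferase activity read by luminescence after 10 minutes with Amplite reagent.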
FLuc modulator: inhibits or activates purified firefly luciferase, miR-21 counter-screen. purified FLuc, Km substrates, luminescence inhibition. Potency, µM (top dose mostly 57.5 µM), most hits filed as inhibitors. 360,000 compounds, 6.9% hits. AID 588342; note: nearly all actives have a fitted effect of over 55% in size
Target sequence (P08659 whole entry, looked up): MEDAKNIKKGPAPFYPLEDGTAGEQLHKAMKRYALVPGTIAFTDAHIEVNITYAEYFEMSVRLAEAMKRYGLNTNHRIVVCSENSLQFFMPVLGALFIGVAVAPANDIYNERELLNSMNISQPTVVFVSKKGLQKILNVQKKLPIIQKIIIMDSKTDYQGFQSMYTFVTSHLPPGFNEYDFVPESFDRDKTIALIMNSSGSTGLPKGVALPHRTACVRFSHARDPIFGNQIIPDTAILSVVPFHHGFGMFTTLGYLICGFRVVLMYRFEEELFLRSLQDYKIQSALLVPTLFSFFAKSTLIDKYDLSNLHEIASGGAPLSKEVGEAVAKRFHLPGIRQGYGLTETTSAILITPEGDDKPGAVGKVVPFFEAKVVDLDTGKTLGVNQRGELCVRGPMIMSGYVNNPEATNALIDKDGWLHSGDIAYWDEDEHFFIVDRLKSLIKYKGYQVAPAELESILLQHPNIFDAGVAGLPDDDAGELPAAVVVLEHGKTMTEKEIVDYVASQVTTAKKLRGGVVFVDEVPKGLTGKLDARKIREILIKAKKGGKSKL
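Biochemical qHTS of compounds, final roughly 60 µM downward over six points, against 10 nM purified firefly luciferase using Km concentrations of substrates (10 uM D-luciferin, 10 uM ATP) in Tris acetate pH 7.5 buffer; luminescence output.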
p53 reactivation: re-activators of mutant p53; H1299 p53-A138V BP100-luciferase reporter, luminescence, 24 h; Potency, µM (top dose mostly 92.2 µM), actives largely listed as activators; 320,000 compounds, 0.063% hits; AID 504706; note: nearly all actives have a fitted effect of over 45% in size
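H1299 (p53-null), stable ts p53-A138V + BP100-Luc; 1000 cells/well, Opti-MEM/10% FBS; cpd 4 pt, 1:5; 24 h, 37 deg C, 5% CO2; detection reagent 10 min RT; luminescence.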
NPC1 promoter act: activators of NPC1 promoter. Huh7 NPC1 promoter luciferase reporter, 24 h. Potency, µM (titrated, usually from 9.22 µM), actives largely listed as activators. 320,000 compounds, 2.4% hits; note: nearly all actives have a fitted effect of over 60% in size
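Quantitative HTS used a cell-based reporter: Huh7 cells stably bearing the NPC1 promoter upstream of luciferase were treated with compounds for 24 h, and promoter activation was read as luminescence.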
SMN2 splice up: SMN2 splice variant enhancement; Potency, µM (top dose mostly 46.1 µM), hits mostly activators; 210,000 compounds, 2.8% hits; HEK293 SMN2-luciferase splicing reporter, luminescence, 30-36 h; note: nearly all actives have a fitted effect of over 55% in size
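HEK293 cells carry an SMN2 […]–luciferase reporter in which exon 7 inclusion puts luciferase in frame. Cells were plated 10-12 h before compound addition, then incubated 30-36 h at 37C. ONE-Glo luminescence was read; sodium butyrate at 4.5 mM final served as control.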
Numbers stand for hits; [ ] = remark or other dose. Shown are actives, neighbours in structure and some others; about 7.4% of the full set was active somewhere. Calls come from the whole dose curve; as a rule, active = well fitted curve in the direction sought with a large enough effect; inconclusive = small, poorly fitted or top-dose-only effect, or another doubt; inactive = no such curve, though single readings can be large; an effect the other way counts as inactive or inconclusive.

How did CC(/C=C/c1ccc2c(c1)OCO2)=N/NC(=O)c1cccnc1 do in these assays?
ELG1 genotoxic: inactive; Rab9 prom act: inactive; FLuc modulator: inconclusive; p53 reactivation: inconclusive; NPC1 promoter act: inactive; SMN2 splice up: inconclusive

What do the screens show for `O=C(CCCc1ccccc1)c1ccccc1`?
ELG1 genotoxic: inconclusive; Rab9 prom act: 1.4µM; FLuc modulator: 0.76µM; p53 reactivation: inconclusive; NPC1 promoter act: 1.6µM

What do the screens show for `COc1ccc(-c2nc3nc(C)cc(Nc4cccc(C(F)(F)F)c4)n3n2)cc1`?
Rab9 prom act: inactive; FLuc modulator: inactive; NPC1 promoter act: inactive; SMN2 splice up: inactive

What do the screens show for `Brc1ccc(-c2cn3ccccc3n2)cc1`?
ELG1 genotoxic: inconclusive; Rab9 prom act: 0.4µM; FLuc modulator: 0.76µM; p53 reactivation: inactive; NPC1 promoter act: 0.71µM

Results for CC1(C)CC(=O)c2sc(NC(=O)c3ccccc3)nc2C1 ?
ELG1 genotoxic: inconclusive; Rab9 prom act: 0.71µM; FLuc modulator: 1.9µM; p53 reactivation: inactive; NPC1 promoter act: 0.45µM; SMN2 splice up: 13µM

Results for O=C(NC(=S)Nc1ccc(N2CCCCC2)cc1)c1ccco1 ?
ELG1 genotoxic: inconclusive; Rab9 prom act: 1.12µM; FLuc modulator: 3.38µM; p53 reactivation: inactive; NPC1 promoter act: 1µM

Results for Cn1nc(-c2ccccc2F)c2cc(C(=O)NCCc3ccc(Cl)cc3)sc21 ?
FLuc modulator: inactive; SMN2 splice up: inactive

Results for CC(C)(C)OC(=O)N1CCC(c2c(C(=O)NCc3cccs3)cnn2-c2ccc(F)cc2F)CC1 ?
FLuc modulator: inactive

How did O=C(N/N=C/c1ccco1)c1cc2ccccc2o1 do in these assays?
ELG1 genotoxic: inactive; Rab9 prom act: inactive; FLuc modulator: 17µM; p53 reactivation: inconclusive; NPC1 promoter act: inactive

Results for COc1cccc(C(=O)NCCCNC(=O)c2ccccn2)c1 ?
ELG1 genotoxic: inactive; Rab9 prom act: inactive; FLuc modulator: inactive; p53 reactivation: inactive; NPC1 promoter act: inactive

Results for Cn1ccc(C(=O)N/N=C/c2cccnc2)n1 ?
ELG1 genotoxic: inactive; Rab9 prom act: inactive; FLuc modulator: inactive; p53 reactivation: inactive; NPC1 promoter act: inactive

What do the screens show for `Cc1[nH]n(-c2ccccc2)c(=O)c1/C=N/NC(=O)COc1ccccc1[N+](=O)[O-]`?
ELG1 genotoxic: inactive; Rab9 prom act: inactive; FLuc modulator: 21.3µM; p53 reactivation: inconclusive; NPC1 promoter act: inactive; SMN2 splice up: inactive

How did COc1ccc(NC(=O)CN(C)C(=O)c2cc(-c3ccc(OC)cc3)nc3ccccc23)cc1 do in these assays?
ELG1 genotoxic: inactive; Rab9 prom act: inactive; FLuc modulator: 8.5µM; p53 reactivation: inactive; NPC1 promoter act: inactive

What do the screens show for `CC(C)OCCCn1c(SCC(N)=O)nc2c(sc3ccccc32)c1=O`?
FLuc modulator: inactive

How did CCCN(C(=O)CCc1ccc(OC)cc1)c1c(N)n(Cc2ccccc2)c(=O)[nH]c1=O do in these assays?
ELG1 genotoxic: inactive; p53 reactivation: inactive

What do the screens show for `CCOc1ccc(-c2nnc(SCC(=O)Nc3cccc(C#N)c3)o2)cc1`?
FLuc modulator: 19µM

What do the screens show for `NC(=O)c1c(NC(=O)c2ccc(N3C(=O)CCC3=O)cc2)sc2c1CCCC2`?
ELG1 genotoxic: inactive; Rab9 prom act: inactive; FLuc modulator: 11µM; p53 reactivation: inactive; NPC1 promoter act: inactive

How did Cc1ccc(Nc2nc(N)nc(CCl)n2)cc1 do in these assays?
ELG1 genotoxic: inactive; Rab9 prom act: inactive; FLuc modulator: 1.9µM; p53 reactivation: inconclusive; NPC1 promoter act: inactive

How did COc1ccc(C(=O)N2CCC[C@@]3(CCN(c4ccccn4)C3)C2)cc1 do in these assays?
SMN2 splice up: inactive
